Measurements taken from paper PMC4336329 (PLoS ONE, 2015).
Screen size: about 310,000 compounds; about 14,000 (4.5%) showed an effect of 50% or more. Effects have a minus sign here. Shown is part of a subset that was picked to be rich in strong results.

biological target: human ether-à-go-go-related gene (hERG) potassium channel (human, UniProt Q12809); experiment: primary screen, population patch clamp on CHO cells stably expressing hERG; higher = less effect of the substance
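Also: peak tail current of the secondary pulse compared with the same well before compound.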

Sequence of human ether-à-go-go-related gene (hERG) potassium channel (Q12809 whole entry, looked up): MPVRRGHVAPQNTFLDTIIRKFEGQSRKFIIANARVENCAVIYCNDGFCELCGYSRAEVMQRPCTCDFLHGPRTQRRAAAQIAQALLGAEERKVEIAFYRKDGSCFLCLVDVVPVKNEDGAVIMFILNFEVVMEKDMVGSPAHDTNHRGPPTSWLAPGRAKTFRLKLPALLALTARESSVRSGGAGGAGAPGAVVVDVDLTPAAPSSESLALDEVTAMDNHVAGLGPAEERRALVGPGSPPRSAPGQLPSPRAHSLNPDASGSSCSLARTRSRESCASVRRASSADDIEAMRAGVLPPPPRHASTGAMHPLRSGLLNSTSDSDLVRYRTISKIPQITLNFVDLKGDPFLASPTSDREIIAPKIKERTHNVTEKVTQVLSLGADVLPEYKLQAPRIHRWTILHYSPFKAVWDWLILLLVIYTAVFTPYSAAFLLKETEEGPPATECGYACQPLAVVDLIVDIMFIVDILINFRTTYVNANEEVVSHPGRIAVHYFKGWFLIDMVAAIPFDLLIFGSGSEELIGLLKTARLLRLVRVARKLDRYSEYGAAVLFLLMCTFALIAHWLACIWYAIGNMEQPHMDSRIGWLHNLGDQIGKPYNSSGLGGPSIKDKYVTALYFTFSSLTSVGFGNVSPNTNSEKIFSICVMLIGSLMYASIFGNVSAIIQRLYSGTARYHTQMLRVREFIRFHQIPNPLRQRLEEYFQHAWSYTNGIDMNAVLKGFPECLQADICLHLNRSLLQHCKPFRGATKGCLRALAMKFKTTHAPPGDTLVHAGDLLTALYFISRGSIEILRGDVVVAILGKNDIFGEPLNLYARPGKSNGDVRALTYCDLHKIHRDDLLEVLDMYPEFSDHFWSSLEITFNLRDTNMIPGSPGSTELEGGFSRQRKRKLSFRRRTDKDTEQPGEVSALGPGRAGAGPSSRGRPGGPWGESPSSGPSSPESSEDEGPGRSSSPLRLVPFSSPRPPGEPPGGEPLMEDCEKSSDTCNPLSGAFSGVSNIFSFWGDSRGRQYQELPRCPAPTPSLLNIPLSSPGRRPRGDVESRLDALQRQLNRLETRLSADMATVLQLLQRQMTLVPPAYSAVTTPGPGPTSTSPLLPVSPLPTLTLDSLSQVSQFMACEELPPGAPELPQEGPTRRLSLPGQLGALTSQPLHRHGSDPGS

SMILES	hERG current change (%, negative = inhibition) at 10uM [%]
O=C(N/C(=C\c1cccc([N+](=O)[O-])c1)C(=O)N1CCOCC1)c1ccc([N+](=O)[O-])cc1	12.5
O=C(Nc1ccccc1Cl)C1(c2ccccc2)CC1(Cl)Cl (stereo not drawn)	-0.213
Cc1ccc(OCCSc2nnc(-c3cccs3)n2C)cc1	-37
CCOC(=O)c1ccc(NC(=S)N(CCN2CCCCCC2)Cc2cccs2)cc1	-11.6
CCC(=O)N=c1sc2ccccc2n1-c1ccccc1	17.8
Cn1c(-c2ccsc2)c(-c2cccs2)c2cc(-c3ccc4cc[nH]c4c3)ccc21	12.1
COc1cccc(OCC(O)CN2CCN(c3ccccc3)CC2)c1 (stereo not drawn)	-45.2
COc1cccc(NC(=O)N(Cc2cc3cc(C)cc(C)c3[nH]c2=O)CC2COCCO2)c1 (stereo not drawn)	4.85
Cc1ccc(S(=O)(=O)NC(=O)N(C)C2CCCCC2)cc1	9.07
CN1C2CCC1CC(OC(c1ccccc1)c1ccccc1N)C2 (stereo not drawn)	-68.5
COc1cc(Cl)c(CN2CCC(CCC(=O)NC3CC3)CC2)cc1OC	-66.2
CC1(C)Cc2c(c(N3CCOCC3)nc3sc(C(N)=O)c(N)c23)CO1	-5.66
CCc1nc(Nc2ccc(N3CCN(C(C)=O)CC3)cc2)c2oc3ccccc3c2n1.Cl	-43.7
CCn1c(SCC(=O)Nc2cc(C)on2)nnc1-c1ccco1	-4.87
CCOc1ccc(OCCC(=O)N2CCc3cc(OC)c(OC)cc3C2)cc1	-20.6
O=S(=O)(c1ccc(OC(F)(F)F)cc1)N1CCC(O)(c2cccc(C(F)(F)F)c2)CC1	-4.35
CN1CCN(c2ccc(S(=O)(=O)N3CCCCC3)cc2NC(=O)CSCc2ccccc2)CC1	-20.5
CC(C)(CC(=O)OCC(=O)Nc1ccccc1F)CC1=NS(=O)(=O)c2ccccc2N1	0.85
COc1cc(CN(C)CCc2ccccn2)cc(OC)c1OC.O=C(O)C(=O)O	-11.6
Br.CCCCCCCCCCCCn1ccc(=N)cc1	-60.2
COc1ccc(C(CNC(=O)c2[nH]c(C)c(C(C)=O)c2C)N2CCOCC2)cc1 (stereo not drawn)	-4.61
CCN(CC)CC(=O)Nc1cc(N(C)C)nc2ccccc12.O=C(O)C(=O)O	-35.3
O=C(O)C(=O)O.OC1CCCN(CC(O)COC(c2ccc(F)cc2)c2ccc(F)cc2)C1 (stereo not drawn)	-57.6

SMILES	hERG current change (%, negative = inhibition) at 10uM [%]
O=C(CN1C(=O)c2cccc3cccc1c23)NCc1ccc2c(c1)OCO2	-13.2
COCCn1c(C(=O)N2CCCC2)cc2c1C[C@H]1CN(C(=O)c3ccccc3)[C@@](Cc3ccc(F)cc3)(C(=O)OC)[C@@H]21	-39.3
Nn1c(SCC(=O)N2CCN(S(=O)(=O)c3ccccc3)CC2)nnc1-c1cccs1	-10.1
C=CCOc1cccc(C2C(C(=O)c3cccs3)=C(O)C(=O)N2Cc2cccnc2)c1 (stereo not drawn)	-1.2
O=C(OCn1nnc2ccccc2c1=O)C1CCCCC1	5.57
O=C(COC(=O)CC1Sc2ccccc2NC1=O)NCc1ccccc1 (stereo not drawn)	-21.4
Cc1ccc(S(=O)(=O)NC(=O)C2CCCCC2)cc1	14.3
O=C1CCCN1CCCNC(=S)Nc1ccc(Br)cc1Cl	-2.97
COc1ccc(CC(=O)N2CCN(c3ccccn3)CC2)cc1OC	8.9
C=C(C)COc1ccc2c(C)c(CC(=O)N3C[C@H]4C[C@@H](C3)c3cccc(=O)n3C4)c(=O)oc2c1C	-49.2
COc1ccc(N2CCN(CC(O)COc3ccc4c(c3)CCC4)CC2)cc1.Cl (stereo not drawn)	-48.3
Cl.O=C(O)c1ccc2nc(CO)[nH]c2c1	11.2
CCc1ccccc1NC(=O)c1ccc(-c2csc(C)n2)cc1	-12.4
COc1ccc(CCNC(=O)c2cc(-c3ccc4c(c3)OCO4)on2)cc1OC	-4.11
O=C(CSc1nnc(-c2cccs2)n1-c1ccccc1)NCc1ccco1	-73
CCCN1CCC(N(C)CCc2ccc(OC)c(OC)c2)CC1	-11.4
CCC(CC)C(=O)Nc1cc(C(=O)OC)ccc1C(=O)OC	-15.4
Clc1ccc2c(c1)C(C1=NCCN1)c1ccccc1CS2.O=C(O)/C=C\C(=O)O (stereo not drawn)	-8.02
Nc1ccc(C(=O)N2CCCC2)cc1CS(=O)(=O)c1ccc(Cl)cc1	-4.18
CN(c1ccc(C(=O)NCc2cccnc2)cc1)S(=O)(=O)c1ccc(Cl)cc1	-15.8
Cc1ccccc1-n1ncc2c1CC(C)(C)CC2NC(=O)CSc1ccncc1 (stereo not drawn)	-8.26
CCC(Sc1ccc2nnc(-c3cccnc3)n2n1)C(=O)OC (stereo not drawn)	-47
O=C(CN1CCCC1)Nc1c2c(nc3ccccc13)N(Cc1ccccc1)CC2.O=C(O)C(=O)O	6.05

SMILES	hERG current change (%, negative = inhibition) at 10uM [%]
O=C(NNC(=O)c1cccs1)c1ccc(Br)o1	15.8
Cc1nonc1CC(=O)NC1CC(C)(C)Cc2c1cnn2-c1ccc(F)cc1 (stereo not drawn)	-15.7
c1ccc(CN2CCN(c3nc(-c4ccccn4)nc4ccccc34)CC2)cc1	5.45
CCn1ccnc1CN(C)Cc1cn(-c2ccc(C)cc2)nc1-c1ccc(F)cc1	-39.9
O=C(NCCN1CCCC1)C1(S(=O)(=O)c2ccc(Cl)cc2)CC1	11.7
CC(=O)Nc1ccc(S(=O)(=O)N[C@@H](C)C(=O)N2CCN(C/C=C/c3ccccc3)CC2)cc1	-31.8
CCc1ccc2nc(N(CCCN(C)C)C(=O)c3ccc(S(=O)(=O)N4CCCC4)cc3)sc2c1.Cl	-67.7
COc1ccccc1OCCSc1ncnc2nc[nH]c12	4.63
CCOc1ccc2nc(C)cc(C(=O)O)c2c1	-2.09
COc1ccc(/C=C/C(=O)N(C)C2CCS(=O)(=O)C2)cc1OC (stereo not drawn)	2.01
CC(C)(C)c1ccc(OCC(O)CN2CCN(C(=O)c3ccccc3)CC2)cc1.O=C(O)C(=O)O (stereo not drawn)	-50.7
O=c1ccc(-c2ccc(S(=O)(=O)NCC3CCN(Cc4ccccc4F)CC3)s2)n[nH]1	-32.6
NC(=O)C1CCN(S(=O)(=O)Cc2ccccc2Cl)CC1	14.8
O=C(CSc1nc2ccccc2c(=O)n1-c1ccccc1Cl)NC1CCS(=O)(=O)C1 (stereo not drawn)	6.55
Cc1ccccc1CN1CCN(Cc2ccccc2)CC1.O=C(O)C(=O)O	-7.72
CCCC(=O)N1CCN(c2ccc(NC(=O)c3cc4ccccc4o3)cc2Cl)CC1	-56.8
Cc1ccc(C(=O)N2N=C(c3ccc(NS(C)(=O)=O)cc3)CC2c2cccs2)cc1 (stereo not drawn)	-23.1
CCOc1ccc(-c2cc(C)[n+](CCc3ccc(OC)c(OC)c3)c(-c3ccc(OCC)cc3)c2)cc1.[O-][Cl+3]([O-])([O-])[O-]	-83.1
COc1ccc(C)c2sc(N(CCCN(C)C)C(=O)c3ccc(S(=O)(=O)N(C)C)cc3)nc12.Cl	-61.5
CC1CCC2C(=O)N(c3ccc(NC4CCCCC4)c([N+](=O)[O-])c3)C(=O)C2C1 (stereo not drawn)	1.71
Fc1cccc(C2CC(c3cccc(Br)c3)Nc3nnnn32)c1 (stereo not drawn)	-3.02
COc1ccc(CN(CC(=O)NC2CCCC2)C(=O)c2ccc(-c3ccccc3)[nH]2)cc1	-19.9
COc1ccc(NC(=O)CN(C)S(=O)(=O)c2ccc3c(c2)n(C)c(=O)c(=O)n3C)cc1	14

SMILES	hERG current change (%, negative = inhibition) at 10uM [%]
c1ccc(-c2oc3ncnc(NCCCN4CCOCC4)c3c2-c2ccccc2)cc1	-87.1
CC1(C)NC(=O)N(CC(O)CN(c2ccccc2)S(=O)(=O)c2ccc([N+](=O)[O-])cc2)C1=O (stereo not drawn)	-13.7
CCNC(=O)/C(=C/c1ccc2c(c1)OCO2)NC(=O)c1ccc(Br)cc1	-58.3
CCCc1ccc(-c2cc(C(=O)N/N=C/c3ccc([N+](=O)[O-])o3)c3ccccc3n2)cc1	-1.61
CCOc1ccc(NC(=O)CSc2nnc(CNC(=O)c3ccco3)o2)cc1	-10.2
Cc1ccc(OCC(=O)NNC(=O)c2ccc(-n3cncn3)c([N+](=O)[O-])c2)cc1	-2.51
O=C(c1ccc(Cl)cc1)C1CCCN(Cc2ccc3ncccc3c2)C1 (stereo not drawn)	-64.3
CCCNC(=O)c1ccc2c(c1)ncn2-c1cc(C)cc(C)c1	-55.1
NC(=O)C1CCN(CC(=O)Nc2ccccc2Sc2ccc(Cl)cc2)CC1	-53.7
CCOc1ccc(C(=O)NC(=S)Nc2ccccc2N2CCC(C)CC2)cc1[N+](=O)[O-]	5.75
COc1ccc(CN2CCN(CC(=O)Nc3ccccc3C(=O)NC3CC3)CC2)cc1F	-91.3
Cc1noc2ncnc(N3CCCC3)c12	5.93
CC1CC(C)CN(CCCNC(=O)c2ccc(CS(=O)(=O)Cc3cccc(Cl)c3)o2)C1 (stereo not drawn)	-69.1
O=C(CNC(=O)C1COc2ccccc2O1)N/N=C/c1ccc([N+](=O)[O-])cc1 (stereo not drawn)	-71.8
COc1ccc(N2CCN(CC(O)COc3cc(C)ccc3C)CC2)cc1.Cl (stereo not drawn)	-33.8
COc1ccc(C2=CC(c3c(C)nn(-c4ccccc4)c3Cl)n3nnnc3N2)cc1OC (stereo not drawn)	11.4
O=C(NNc1ccccc1)C(=O)NNS(=O)(=O)c1ccc(CCCl)cc1	2.82
O=C(c1cc2ccccc2o1)N1CCCCCC1	-5.92
COc1cccc(CN2CCC(C(=O)N3CCC(C)CC3)CC2)c1.O=C(O)C(=O)O	-11
Cc1cccnc1NC(=O)CNC(=O)c1cccs1	-8.89
Cc1ccc(OCC(=O)Nc2ccc(N3CCN(S(C)(=O)=O)CC3)cc2)cc1	17.4
